Measurements as given in PubChem BioAssay (NCATS).
Records with an inconclusive call do not appear. A number with no mark means an inactive call. Calls of active or inactive are those of the source. The call rests on the fitted dose curve; in most records, active means well fitted inhibition curve with a large enough effect; inconclusive means small, poorly fitted or top-dose-only effect; inactive means flat fitted curve, though single readings scatter.

Test: P-glycoprotein substrates identified in KB-8-5-11 adenocarcinoma cell line, qHTS therapeutic library screen (AID 1346987); further: nearly all actives have a fitted effect of over 65% in size
Conditions: KB-8-5-11 (P-gp overexpressing) viability, CellTiter-Glo, 72 h; series mostly up to 44.5 µM; activity change, negative = cytotoxicity: at the top concentration
In short: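 Compounds are pinned in dose-response onto KB-8-5-11 cells (500 cells/well, colchicine-free medium) and left 72 h at 37 degree C. CellTiter-Glo luminescence then yields AC50 values.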
On the % scale 0 is the no-effect control and ±100 the full control effect; potency means the concentration at half of the fitted maximal effect.

Structure (SMILES) | activity change, negative = cytotoxicity | outcome | Potency
CCOC(=O)Nc1nc2ccccc2[nH]1 | 0.805% |  | 
CC1=CC2(O)/C=C/C(C)(O)CC(O)/C=C/C(=O)OC23C(=O)NC(CC(C)C)C3C1C (stereo unspecified) | 5.24% [at 17.3 µM] |  | 
CC(=O)O[C@H]1[C@H](C)[C@@H](O)[C@H]2[C@@H]1C=C(C(=O)O)[C@H]1C[C@@H]3[C@H]([C@H]21)[C@H]1C(=O)O[C@@H]2CC[C@@]3(C)O[C@]1(O)[C@@H]2C | 8.35% [at 17.3 µM] |  | 
CC1CCC2(C(=O)OC3OC(COC4OC(CO)C(O)C(O)C4O)C(O)C(O)C3O)CCC3(C)C(=CCC4C5(C)CCC(O)C(C)(C(=O)O)C5CCC43C)C2C1(C)O (stereo unspecified) | 1.52% [at 9.29 µM] |  | 
O=C1NC(Cc2ccc(O)cc2)C(=O)N2CCCC12 (stereo unspecified) | 3.23% |  | 
CN1Cc2c(N)cccc2C(c2ccccc2)C1 (stereo unspecified) | 4.55% |  | 
CC1C(=O)CC2C3C(O)CC(C(=O)O)C12CC3(C)C (stereo unspecified) |  | inactive | 
C[C@]12CCC(=O)C=C1CC[C@@H]1[C@@H]2[C@@H](O)C[C@@]2(C)[C@H]1CC[C@]2(O)C(=O)COP(=O)(O)O | -23.2% |  | 
C=C1[C@@H]2CC[C@@]3(C)[C@H](c4ccoc4)OC(=O)C[C@]13O[C@H]1CC(=O)C(C)(C)[C@H](CC(=O)OC)[C@]12C | 3.99% [at 17.3 µM] |  | 
OC[C@H]1O[C@@H](OCCc2ccc(O)cc2)[C@H](O)[C@@H](O)[C@@H]1O |  |  | inactive
Cc1cc(Nc2ncc(Cl)c(Nc3ccccc3S(=O)(=O)C(C)C)n2)c(OC(C)C)cc1C1CCNCC1 |  |  | 6.51 µM (active)
C=C1C(=O)OC2CC(C)=C(C(C)CCCO[C@@H]3O[C@H](CO)[C@@H](O)[C@H](O)[C@H]3O)C(O)C12 (stereo partly specified) | 5.68% [at 17.3 µM] |  | 
CCCC(=O)O[C@]1(C(=O)COC(C)=O)CC[C@H]2[C@@H]3C[C@H](F)C4=CC(=O)C=C[C@]4(C)[C@@]3(F)[C@@H](O)C[C@@]21C | -4.62% |  | 
COC(=O)C1=CO[C@@H](O[C@@H]2O[C@H](COC(=O)/C=C/c3cc(OC)c(O)c(OC)c3)[C@@H](O)[C@H](O)[C@H]2O)[C@@H]2C(CO)=CC[C@H]12 |  | inactive [at 17.3 µM] | 
CC(C)(O)C1CCC2(C)C3C(O)C4C(C13)C42CO (stereo unspecified) |  | inactive | 
C/C=C/C=C/C=C/C(=O)O[C@@H]1C=C(CO)C(O)(C(=O)O)[C@@]2(C)CCCC(C)(C)[C@H]12 (stereo partly specified) | 4.51% [at 17.3 µM] |  | 

Structure (SMILES) | activity change, negative = cytotoxicity | outcome | Potency
CC(O)CO (stereo unspecified) | -2.08% |  | 
C/C=C/C=C/C=C/C(=O)O[C@@H]1[C@@H](OC)C2=C(C(=O)N(C(C)C(=O)O)C2)[C@@]2(C)CCCC(C)(C)[C@H]12 (stereo partly specified) | 0.039% [at 17.3 µM] |  | 
C=C1[C@H]2CC[C@]3(O)[C@@](CC[C@@H]4[C@](C)(C(=O)O)CCC[C@]43C)(C2)[C@H]1OC(=O)/C(C)=C\C |  | inactive [at 17.3 µM] | 
CC(=O)OC(C)OC(=O)C(C)c1ccc(-c2ccccc2)c(F)c1 (stereo unspecified) |  |  | inactive
COc1cc(C2OCC3C(c4ccc(OC5OC(CO)C(O)C(O)C5O)c(OC)c4)OCC23)ccc1O (stereo unspecified) | 8.63% [at 17.3 µM] |  | 
C=C(C(=O)O)C1CCC(C)C2CCC(=O)OC2(C)C1 (stereo unspecified) | 0.192% |  | 
C=C(C)[C@@H](C)[C@H]1O[C@]23C[C@]4(CO2)C(CCC2[C@@]5(C)CC[C@H](O[C@@H]6OC[C@H](O)[C@H](O[C@@H]7O[C@H](CO)[C@@H](O)[C@H](O)[C@H]7O)[C@H]6O[C@@H]6O[C@@H](CO)[C@H](O)[C@H]6O)C(C)(C)C5CC[C@]24C)C3[C@@](C)(O)[C@@H]1OC(C)=O (stereo partly specified) | 4.3% [at 9.29 µM] |  | 
COC(=O)[C@@]1(C)CC[C@]2(C(=O)O[C@@H]3O[C@H](CO)[C@@H](O)[C@H](O)[C@H]3O)CC[C@]3(C)C(=CCC4[C@@]5(C)CC[C@H](O[C@@H]6O[C@H](C(=O)O)[C@@H](O)[C@H](O)[C@H]6O)C(C)(C)C5CC[C@]43C)[C@@H]2C1 (stereo partly specified) | -9.96% [at 9.29 µM] |  | 
CC1=C(/C=C/C(C)=C/C=C/C(C)=C/CO)C(C)(C)CCC1 | -0.811% |  | 
CC1CCC2C(C(=O)O)=CC3CC(C)(C)CC132 (stereo unspecified) | 2.88% |  | 
CC(=O)Oc1cc(C)c(OC(C)=O)c2ccccc12 | -12.1% |  | 
CC1=C2C(=O)C=C(CO)[C@@H]2[C@H]2OC(=O)[C@H](C)[C@@H]2[C@@H](O)C1 | 6.88% |  | 
O=C(O)c1cc(O)c2c(c1)[O][Bi][O]2 | -8.89% |  | 
COc1cc2c(cc1O)C1(Cc3ccc4c(c3C1=O)OCO4)N(C)CC2 (stereo unspecified) |  | inactive | 
C[C@@H]1C/C=C/C=C\C=C\C=C\[C@H](O[C@@H]2O[C@H](C)[C@@H](O)[C@H](N)[C@@H]2O)C[C@@H]2O[C@](O)(C[C@@H](O)C[C@H]3O[C@@H]3/C=C/C(=O)O1)C[C@H](O)[C@H]2C(=O)O |  | inactive [at 17.3 µM] | 
